Rows were chosen to be rich in hits. Some 7.1% of all compounds tested hit in one or more screens of this group.
MARV entry inh: inhibitors of Marburg virus binding or entry into cells | AID 720532 | Marburg virus pseudotype entry/binding inhibition, cell-based | Potency, µM (series often up to 49.2 µM), most hits filed as inhibitors | hit rate 6.5% among 18,000
LASV entry inh: Lassa virus entry inhibition. Lassa virus pseudotyped entry inhibition, cell-based qHTS. Potency, µM (titrated, usually from 49.2 µM), most hits filed as inhibitors. hit rate 4.1% among 18,000
Each line names hits and unclear results; the compound was inactive in the other large screens; ! = not active in a repeat. The call rests on the fitted dose curve; tested in HEK293 cells.

CC(C)(C)OC(=O)N1CCC[C@@H]1C(O)(c1ccccc1)c1ccccc1	none
COC1=CC2C(=O)C(C1=O)[C@H](c1ccccc1)[C@H]2C (some centres undefined)	none
CC(CCN1CCc2nc(-c3ccccc3)c(-c3ccccc3)cc2C1)=NOC[C@@H](O)COCc1ccco1	none
Cc1ccccc1Nc1oc(-c2ccccc2)nc1-c1ccc(C(F)(F)F)cc1	LASV entry inh inconclusive
CCN1C(=O)c2ccccc2C1Nc1ccc(OCCN2CCCCC2)cc1 (centres undefined)	none
OC1(c2ccc(Cl)cc2)CCN(Cc2c[nH]c3ccccc23)CC1	MARV entry inh 8.9µM, LASV entry inh inconclusive
CN(CCc1ccc(Cl)c(Cl)c1)[C@@H]1CCCC[C@@H]1N1CCCC1	MARV entry inh 7.9µM, LASV entry inh inconclusive
COc1ccc2ncn(-c3cc(OC(C)c4ccccc4C(F)(F)F)c(C(N)=O)s3)c2c1 (centres undefined)	MARV entry inh 0.89µM, LASV entry inh inconclusive
O=[S+]1([O-])C[C@H](N2CCN(CCO)CC2)[C@H](COCc2ccccc2)N1	none
COC(=O)CC=C[C@@H](C)[C@@H](C=NO[C@H](C)c1cn([C@@H]2COC[C@@H]2O)nn1)N[S+](=O)([O-])c1ccc(C)cc1	none
Cc1cc2c(nc1C)CCCN2CC(O)CN1CCN(C)CC1 (centres undefined)	none
COC(C)(C)CCCC(C)C/C=C/C(C)=C/C(=O)OC(C)C (centres undefined)	LASV entry inh 14µM!
CCNC(=O)[C@@H]1CCCN1C(=O)[C@H](CCCN=C(N)N)NC(=O)[C@H](CC(C)C)NC(=O)[C@@H](Cc1c[nH]c2ccccc12)NC(=O)[C@H](Cc1ccc(O)cc1)NC(=O)[C@H](CO)NC(=O)[C@H](Cc1c[nH]c2ccccc12)NC(=O)[C@H](Cc1cnc[nH]1)NC(=O)[C@@H]1CCC(=O)N1	MARV entry inh inconclusive, LASV entry inh 3.2µM
CC[C@@H](C(=O)[C@@H](C)[C@@H](O)[C@H](C)[C@@H]1O[C@@H]([C@@H](CC)C(=O)O)CC[C@@H]1C)[C@H]1O[C@]2(C=C[C@@H](O)[C@]3(CC[C@@](C)([C@H]4CC[C@](O)(CC)[C@H](C)O4)O3)O2)[C@H](C)C[C@@H]1C	LASV entry inh 3.2µM
O[C@@H]1CN(Cc2cccs2)[C@@H](c2ccccc2)C[C@@H]1n1cc(-c2ccc(F)cc2)nn1	MARV entry inh inconclusive
Cc1c(C(=O)NN2CCCCC2)nn(-c2ccc(Cl)cc2Cl)c1-c1ccc(Cl)cc1	MARV entry inh 14µM, LASV entry inh 16µM
CC(C)NCC(O)COc1ccccc1-n1cccc1 (centres undefined)	MARV entry inh inconclusive
COC(=O)CN1CN(c2ccccc2)C2(CCN(Cc3ccc4ccccc4c3)CC2)C1=O	MARV entry inh inconclusive
ClC1=C(Cl)C(Cl)(C2(Cl)C(Cl)=C(Cl)C(Cl)=C2Cl)C(Cl)=C1Cl	MARV entry inh 3.2µM, LASV entry inh inconclusive
COc1cc(NCCCC(C)N)c2ncccc2c1 (centres undefined)	MARV entry inh 8.9µM, LASV entry inh 10µM
O=C1c2ccccc2C(=O)N1CCCC[C@]12Cc3ccccc3[C@H](O1)c1c(c3ccccc3oc1=O)O2	none
N=C(N)SCCN=C(N)N	none
CCCCCCCCCCCCCCCC[N+](C)(C)CCN(Cc1ccc(OC)cc1)c1ncccn1	none
COC(=O)C1=C[C@H]([C@@H](C)[C@H](OC)c2ccccc2Br)[C@H]2c3ccccc3O[C@@H]12	MARV entry inh inconclusive, LASV entry inh 1.7µM
CCCCCCCCCC[n+]1cccc([C@@H]2CCCN2C)c1	MARV entry inh 6.3µM, LASV entry inh inconclusive
COc1ccc(OC[C@@H]2CC3[C@@H](CC[C@@H](C)[C@H]3c3ccc(Br)cc3)C(=O)O2)cc1 (some centres undefined)	none
CC(C)[C@@H](OCc1ccccc1)[C@H](C)C=NO[C@H](C)c1cn([C@H](CO)Cc2ccccc2)nn1	none
CCC[CH2][Sn][CH2]C=C[C@@H]1C[C@@H](CCOCc2ccc(OC)cc2)OP(=O)(O)O1	none
COC(=O)[C@@H]1C2CC3c4[nH]c5cc(OC)ccc5c4CCN3CC2C[C@H](OC(=O)c2cc(OC)c(OC)c(OC)c2)C1OC (some centres undefined)	MARV entry inh 13µM, LASV entry inh inconclusive
COc1cc2c(c(OC)c1OC)C1(c3ccccc3)CCCCCC1[C@@H]2NC(=O)C(F)(F)F (some centres undefined)	none (no result: LASV entry inh)
COC(=O)[C@@H]1CC[C@H](C)[C@@H](c2ccc(C)cc2)N1C(=O)c1ccc(C=NOC[C@@H](O)[C@H]2O[C@@H]3OC(C)(C)O[C@H]3[C@@H]2O)cc1	none (no result: LASV entry inh)
CC1(C)N=C(N)N=C(N)N1c1ccc(Cl)cc1	MARV entry inh 7.1µM, LASV entry inh 11µM
CCOC(=O)C1=C(C)NC(C)=C(C(=O)OC)C1c1cccc([N+](=O)[O-])c1 (centres undefined)	MARV entry inh 14µM!, LASV entry inh inconclusive
CC(C)C[C@@H]1COc2cccc(F)c2S(=O)(=O)N1	none
CN(Cc1cnc2nc(N)nc(N)c2n1)c1ccc(C(=O)N[C@@H](CCC(=O)O)C(=O)O)cc1	none
COC(=O)CC=C[C@@H](C)[C@@H](C=NOC[C@@H](C)[C@H](OCc1ccccc1)C(C)C)NS(=O)(=O)c1ccc(C)cc1	none (no result: LASV entry inh)
CC(=O)[C@]1(O)CCC2C3CCC4=CC(=O)CC[C@@]4(C)C3CC[C@]21C (some centres undefined)	none
CC(C)c1nc(CN(C)C(=O)N[C@H](C(=O)N[C@@H](Cc2ccccc2)C[C@H](O)[C@H](Cc2ccccc2)NC(=O)OCc2cncs2)C(C)C)cs1	MARV entry inh inconclusive, LASV entry inh 7.1µM!
CC(C)CON=C1C[C@@H](O)[C@@H](O)[C@@H]2[C@H]3C(=O)N(c4ccc(F)cc4F)C(=O)[C@@H]3CC[C@@H]12	none
C=CCc1ccccc1OCC(O)CNC(C)C (centres undefined)	MARV entry inh 11µM
COCCOC(=O)C1=C(C)NC(C)=C(C(=O)OC(C)C)[C@@H]1c1cccc([N+](=O)[O-])c1	none
COC(=O)CC=C1c2ccccc2[C@@H](NC(=O)OC)[C@@H]1C	none
CCCCCC(=O)O[C@]1(C(C)=O)CC[C@H]2[C@@H]3CCC4=CC(=O)CC[C@]4(C)[C@H]3CC[C@@]21C	MARV entry inh inconclusive, LASV entry inh 32µM
C=C(CCN1C=C(C(C)=O)C(c2ccccc2)NC1=O)c1ccc(OC)cc1 (centres undefined)	none
CCN1C(=NCCc2ccc(Br)cc2)NC(c2ccccc2)C(C(=O)OC)=C1C (centres undefined)	MARV entry inh inconclusive
C=CCN1C[C@H](C(=O)N(CCCN(C)C)C(=O)NCC)C[C@@H]2c3cccc4[nH]cc(c34)C[C@H]21	MARV entry inh 7.9µM
C[C@@H](O)[C@H]1C(=O)N2C(C(=O)[O-])=C(SC3Cn4cnc[n+]4C3)[C@H](C)[C@H]12 (some centres undefined)	none
COc1cc2nc(N3CCN(C(=O)OCc4ccccc4)[C@H](C(=O)NC(C)(C)C)C3)nc(N)c2cc1OC	MARV entry inh 11µM
O=C(c1cccs1)N1C[C@H](O)[C@H](n2cc(C3CC3)nn2)C[C@@H]1c1ccc(Cl)cc1	none (no result: LASV entry inh)
COC(=O)N[C@@H](c1cccc(C)c1)[C@]1(C(C)=O)CCCC1=O	none
COc1cc2c(cc1OC)[C@@H]1O[C@](c3ccsc3)(C2)Oc2cc(C)n(Cc3ccccc3)c(=O)c21	MARV entry inh inconclusive
Cc1c(C(=O)NCC2(N3CCCCC3)CCCC2)cnn1-c1nccc(-c2ccccc2F)n1	none
Nc1ccc(S(=O)(=O)Nc2ccccc2)cc1	none
CCCNC(=O)OC[C@H]1O[C@H](CCON=C2[C@H]3CCn4c(=O)n(-c5ccccc5)c(=O)n4[C@@H]3[C@H](O)[C@@H]3O[C@H]23)C=C[C@H]1Oc1ccc(OC)cc1	none
COc1ccc2c(c1)O[C@H](c1ccc3c(c1)OCO3)[C@@H](OC(=O)NS(=O)(=O)c1ccc(F)cc1)C2=O	none
COc1ccc(COC(=O)NN=C2C[C@@H](O)[C@@H](O)[C@@H]3[C@H]4C(=O)N(Cc5ccc6c(c5)OCO6)C(=O)[C@@H]4CC[C@H]23)cc1	none (no result: LASV entry inh)

Compound activity deposited in PubChem by National Center for Advancing Translational Sciences (NCATS).
